Each structure is given as a SMILES string. Values without a mark were called inactive. Inconclusive results are not listed. Activity calls are given as the source filed them. Unless noted, the call rests on the fitted dose curve; in most records, active means well fitted curve in the direction sought with a large enough effect in the repeat runs; inconclusive means weak or mixed curves; inactive means no such curve, though single readings can be large; an effect the other way counts as inactive or inconclusive.

25 molecules from PubChem BioAssay (Tox21) can be followed below.

Test [1] can be described thus: qHTS assay to identify small molecule antagonists of the androgen receptor (AR) signaling pathway using the MDA cell line in the presence of 0.5 nM R1881 - cell viability counter screen (AID 1259242). Further: nearly all actives have a fitted effect of over 45% in size. The essentials:
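Cytotoxicity toward MDA-kb2 cells is measured by CellTiter-Fluor live-cell protease fluorescence after 16 hr compound exposure at 37C in the presence of 0.5 nM R1881 stimulator.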
On the technique in general: Quantitative high-throughput screening tests each substance at several concentrations.

Test [2] deals with Androgen receptor (Homo sapiens) (UniProt P10275). Put plainly: qHTS assay to identify small molecule antagonists of the androgen receptor (AR) signaling pathway using the MDA cell line in the presence of 0.5 nM R1881 (AID 1259243). Further: nearly all actives have a fitted effect of over 50% in size. Further: potency means the concentration at half of the fitted maximal effect. Summed up: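 Steps: seed MDA-kb2 cells, incubate 5 hr at 37C; pin-transfer compounds in DMSO; add R1881 to 0.5 nM final; incubate 16 hr; add ONE-Glo, wait 30 min at room temperature; read luminescence.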

Test [3] is described as follows: qHTS assay to identify small molecule HDAC inhibitors - cell viability counter screen (AID 1259365). Further: series mostly up to about 92 µM; nearly all actives have a fitted effect of over 50% in size. Summed up:
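Counter screen in wild-type HCT-116 cells: compounds dissolved in DMSO are pin-transferred onto overnight-plated cells and left 2hr at 37C. ATP-based CellTiter-Glo luminescence then measures viable cells.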

Test [4] is described as follows: qHTS assay to identify small molecule agonists of the sonic hedgehog signaling (Shh) pathway - cell viability counter screen (AID 1259366). Further: nearly all actives have a fitted effect of over 50% in size. The essentials: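 Cells are plated at 2,000 per well and left 4hr at 37C, 5% CO2 before compound addition. After 23hr of treatment, CellTiter-Fluor reagent is added for 1hr at 37C and fluorescence is measured.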
The nature of test [5]: qHTS assay to identify small molecule antagonists of the sonic hedgehog signaling (Shh) pathway - cell viability counter screen (AID 1259367). Further: nearly all actives have a fitted effect of over 55% in size. Summed up:
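Using CellTiter-Fluor, viability of Gli1-Luc reporter 3T3 cells is read by fluorescence in the wells used for the Shh luciferase assay. Treatment lasts 23 hr with conditioned medium, then reagent 1 hr at 37C.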

Test [6] in a line: qHTS assay to identify small molecule agonists of the sonic hedgehog signaling (Shh) pathway (AID 1259368; calls by dose curve;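 further: NIH/3T3-derived 3T3Gli1-Luc cells carrying a stable Gli1-driven firefly luciferase reporter; series mostly up to about 92 µM; nearly all actives have a fitted effect of over 15% in size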). Summed up: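 Steps: seed 3T3 Gli1-Luc cells, incubate 4 hr at 37 C, pin-transfer compounds in DMSO alongside a positive control, incubate 24 hr, add luciferase detection reagent, wait 30 min at room temperature, read luminescence.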
Test [7] can be described thus: qHTS assay to identify small molecule antagonists of the sonic hedgehog signaling (Shh) pathway (AID 1259369; calls by dose curve; further: nearly all actives have a fitted effect of over 45% in size; further: potency means the concentration at half of the fitted maximal effect). The essentials:
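Inhibition of Shh signalling is measured as reduced Gli1-response-element firefly luciferase output in an NIH/3T3-derived stable reporter clone stimulated with conditioned medium for 24hr.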

Test [8] addresses Estrogen receptor (Homo sapiens) (UniProt P03372). Put plainly: qHTS assay to identify small molecule antagonists of the estrogen receptor alpha (ER-alpha) signaling pathway using the BG1 cell line in the presence of 0.1 nM 17-beta-estradiol (AID 1259244). Further: nearly all actives have a fitted effect of over 50% in size. The essentials: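 After 5 days in hormone-depleted medium (charcoal-stripped serum, no phenol red), VM7Luc4E2 cells were seeded, incubated 24 h, then co-treated with compound and 0.1 nM (final) estradiol for 22 h before luminescence detection.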

Test [9] can be described thus: qHTS assay to identify small molecule phospholipidosis (PLD) inducers (AID 1259344; active means well fitted curve in the direction sought with a large enough effect; an effect the other way counts as inactive or inconclusive). Summed up: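 Fluorescent phospholipid staining (LipidTOX Red) measured by automated microscopy in fixed HepG2 cells after 24 h treatment; nuclei counterstained with Hoechst 33342; amiodarone as reference inducer.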
Test [10] is described as follows: qHTS assay to identify small molecule HDAC inhibitors (AID 1259364). Further: nearly all actives have a fitted effect of over 45% in size. Further: potency means the concentration at half of the fitted maximal effect. The essentials: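 Homogeneous cell-based luminescent assay of endogenous class I/II HDAC activity; HCT-116 cells, 2 h compound exposure, 30 min HDAC-Glo development at RT.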

Sequence of Androgen receptor (Homo sapiens) (P10275 whole entry, looked up): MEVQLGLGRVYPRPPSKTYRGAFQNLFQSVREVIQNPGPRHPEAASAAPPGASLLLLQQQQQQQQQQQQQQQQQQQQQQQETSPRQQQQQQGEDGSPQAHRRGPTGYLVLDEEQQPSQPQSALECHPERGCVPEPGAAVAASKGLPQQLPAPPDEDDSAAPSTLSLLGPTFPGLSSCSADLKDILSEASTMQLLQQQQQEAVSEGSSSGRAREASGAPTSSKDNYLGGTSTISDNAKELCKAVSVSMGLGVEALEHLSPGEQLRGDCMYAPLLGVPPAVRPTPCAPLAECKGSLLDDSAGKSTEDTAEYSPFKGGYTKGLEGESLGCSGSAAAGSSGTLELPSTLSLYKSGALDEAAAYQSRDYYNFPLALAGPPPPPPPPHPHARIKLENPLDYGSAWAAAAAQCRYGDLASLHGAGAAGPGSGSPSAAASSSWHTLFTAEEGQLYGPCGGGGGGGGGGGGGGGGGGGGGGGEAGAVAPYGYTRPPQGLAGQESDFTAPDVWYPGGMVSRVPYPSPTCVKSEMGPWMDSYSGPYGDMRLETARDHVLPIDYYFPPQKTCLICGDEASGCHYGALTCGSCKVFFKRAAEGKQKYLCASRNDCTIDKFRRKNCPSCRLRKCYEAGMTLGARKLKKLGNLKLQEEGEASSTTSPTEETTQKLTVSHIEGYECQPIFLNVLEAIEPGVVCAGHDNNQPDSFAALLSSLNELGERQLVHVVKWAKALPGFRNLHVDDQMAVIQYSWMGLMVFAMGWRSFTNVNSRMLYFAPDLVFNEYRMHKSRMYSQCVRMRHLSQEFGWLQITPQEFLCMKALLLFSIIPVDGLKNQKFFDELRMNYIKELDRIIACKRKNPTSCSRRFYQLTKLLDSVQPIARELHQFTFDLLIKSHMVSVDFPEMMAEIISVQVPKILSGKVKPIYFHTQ
Sequence of Estrogen receptor (Homo sapiens) (P03372 whole entry, looked up): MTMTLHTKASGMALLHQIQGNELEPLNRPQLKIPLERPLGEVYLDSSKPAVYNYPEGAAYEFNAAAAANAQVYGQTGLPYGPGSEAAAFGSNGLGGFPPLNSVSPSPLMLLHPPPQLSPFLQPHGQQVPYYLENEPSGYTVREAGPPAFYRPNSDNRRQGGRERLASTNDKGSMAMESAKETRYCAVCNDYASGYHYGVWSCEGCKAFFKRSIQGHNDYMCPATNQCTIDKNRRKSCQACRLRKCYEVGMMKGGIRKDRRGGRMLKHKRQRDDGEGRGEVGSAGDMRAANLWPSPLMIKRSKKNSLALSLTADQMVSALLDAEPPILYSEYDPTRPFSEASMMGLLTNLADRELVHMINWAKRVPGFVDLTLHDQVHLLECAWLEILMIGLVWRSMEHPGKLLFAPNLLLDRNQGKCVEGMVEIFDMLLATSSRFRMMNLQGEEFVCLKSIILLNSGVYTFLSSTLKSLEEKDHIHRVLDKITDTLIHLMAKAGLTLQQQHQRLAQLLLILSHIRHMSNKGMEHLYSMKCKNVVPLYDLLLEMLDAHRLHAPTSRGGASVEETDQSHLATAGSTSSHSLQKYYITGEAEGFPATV

As to `Cc1coc2ccccc2c1=O`, the outcome in test [1], in test [3] and in [6] was inactive. Moreover, the Potency entry in test [2], in test [4], in test [5] and in test [7] was “inactive” in each case.
As for `C[N+]1(C)CCCC(OC(=O)C(O)(c2ccccc2)c2ccccc2)C1` (centres undefined), the outcome in test [1], in test [8], in [9], in [3] and in test [6] was inactive. The Potency entry in test [10], in test [4], in test [5] and in test [7] was “inactive” throughout.
On to `C[N+](C)(C)CCCCCCCCCC[N+](C)(C)C`, for which the result in [1], in test [8], in test [9], in [3] and in test [6] was inactive. Besides, the Potency result in test [10], in [4], in test [5] and in test [7] was “inactive” in each case.
As for `CCN[C@H]1C[C@H](C)S(=O)(=O)c2sc(S(N)(=O)=O)cc21`, the result in [1], in test [8], in [9], in [3] and in test [6] was inactive. The Potency entry in test [10], in [4] and in test [7] was “inactive” throughout.
With `N[C@H](C(=O)O)[C@@H](O)c1ccc(O)c(O)c1`, the result in test [1], in test [8], in test [9], in test [3] and in test [6] was inactive. Moreover, the Potency result in test [10], in test [4], in test [5] and in [7] was “inactive” in each case.
Consider `CC(COc1ccccc1)NN` (centres undefined), for which the result in [1], in [8], in test [9], in [3] and in [6] was inactive. The Potency entry in test [10], in test [4], in [5] and in test [7] was “inactive” each time.
With `CN(C)C(=O)Oc1cccc([N+](C)(C)C)c1`, the result in test [1], in test [8], in [9], in [3] and in test [6] was inactive. Further, the Potency entry in test [10], in [4], in [5] and in test [7] was “inactive” each time.
On to `O=C(O)c1cn(C2CC2)c2cc(N3CCNCC3)c(F)cc2c1=O`, for which the result in test [1], in test [8], in [9], in [3] and in test [6] was inactive. The Potency result in [10], in [4], in [5] and in test [7] was “inactive” in each case.
On to `CC(=O)Oc1cccc(C)c1`, for which the outcome in [1], in [8], in test [9], in test [3] and in [6] was inactive. Moreover, the Potency entry in test [10], in test [4], in test [5] and in test [7] was “inactive” throughout.
As for `O=C(CO)[C@@H](O)[C@H](O)[C@H](O)CO`, the result in test [1], in test [8], in [9], in [3] and in test [6] was inactive. Besides, the Potency result in test [10], in test [4] and in test [7] was “inactive” in each case.
Turning to `CCOc1ccc2nc(S(N)(=O)=O)sc2c1`, the outcome in test [1], in test [8], in test [9], in test [3] and in [6] was inactive. For the same molecule, the Potency result in [4], in test [5] and in test [7] was “inactive” each time.
With `CC(N)C12CC3CC(CC(C3)C1)C2` (centres undefined), the result in test [1], in test [8], in [9], in test [3] and in test [6] was inactive. The Potency result in test [10], in [4], in test [5] and in test [7] was “inactive” each time.
As for `CNC(=O)Nc1ccc(Cl)c(Cl)c1`, the outcome in test [1], in [3] and in test [6] was inactive. For the same molecule, in test [2], the Potency is 30.6 µM (active). For the same molecule, the Potency result in [4], in test [5] and in [7] was “inactive” in each case.
Consider `CO/N=C(\C(=O)N[C@@H]1C(=O)N2C(C(=O)O)=C(CSc3nc(=O)c(O)nn3C)CS[C@H]12)c1csc(N)n1`, for which the outcome in test [1], in test [8], in test [9], in test [3] and in [6] was inactive. The Potency entry in test [10], in test [4], in test [5] and in test [7] was “inactive” throughout.
Regarding `CN1CC(=O)N/C1=N/C(=O)Nc1cccc(Cl)c1`, the result in test [1], in test [8], in [9], in test [3] and in test [6] was inactive. For the same molecule, the Potency in test [10] is 4.22 µM (active). The Potency entry in test [4], in [5] and in test [7] was “inactive” throughout.
With `CC1=NS(=O)(=O)c2cc(Cl)ccc2N1`, the result in test [1], in test [8], in test [9] and in test [6] was inactive. Besides, the Potency entry in test [10], in [4] and in [7] was “inactive” throughout.
As for `CCOC(=O)OC(C)OC1=C(C(=O)Nc2ccccn2)N(C)S(=O)(=O)c2ccccc21` (centres undefined), the result in test [1], in [8], in test [9], in test [3] and in test [6] was inactive. In addition, the Potency entry in [10], in [4], in test [5] and in [7] was “inactive” in each case.
For the molecule `Cc1ncc(COP(=O)(O)O)c(C=O)c1O`, the outcome in test [1], in test [8], in [9], in test [3] and in test [6] was inactive. In addition, the Potency result in [10], in test [4], in test [5] and in test [7] was “inactive” throughout.
On to `CC(C)C1CCC(O)CC1` (centres undefined), for which the result in test [1], in test [3] and in test [6] was inactive. In addition, the Potency result in [2], in test [10], in test [4] and in test [7] was “inactive” in each case.
In the case of `[O-][n+]1cccc(CO)c1`, the outcome in test [1], in test [8], in test [9], in test [3] and in test [6] was inactive. Moreover, the Potency entry in test [10], in [4], in test [5] and in test [7] was “inactive” each time.
As to `CCCCCCCCCCCCCCCCCCO`, the result in test [1], in test [8], in [9], in test [3] and in test [6] was inactive. Further, the Potency entry in [10], in test [4], in test [5] and in test [7] was “inactive” throughout.
For `CCN(Cc1ccccc1)c1ccccc1`, the outcome in test [1], in test [3] and in test [6] was inactive. Besides, the Potency in test [2] is 53.8 µM (active); in test [7] it was 48 µM (active). The Potency entry in [10] and in test [5] was “inactive” in each case.
Consider `CCC1C(=O)OCC1Cc1cncn1C` (centres undefined), for which the result in test [1], in test [8], in test [9], in test [3] and in test [6] was inactive. Moreover, the Potency entry in test [10], in [4] and in test [7] was “inactive” in each case.
`N[C@@H](CCC(=O)O)C(=O)O`: the result in [1], in test [8], in test [9], in test [3] and in [6] was inactive. Further, the Potency entry in test [10], in test [4] and in test [7] was “inactive” in each case.
In the case of `CN1[C@@H]2CC[C@H]1CC(OC(=O)C(O)c1ccccc1)C2` (some centres undefined), the outcome in test [1], in [8], in [9], in test [3] and in test [6] was inactive. Besides, the Potency entry in test [10], in test [4] and in test [7] was “inactive” throughout.
